Hit rate of the full screen: of about 360,000 compounds, about 2,300 (0.64%) were called active.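 Rule for the calls: active = compounds giving at least 50% protection of heart cells from peroxide-induced death in the single-dose screen, raw or plate-pattern-corrected value; inactive = the rest.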 The sample as a whole holds a higher share of actives than the screen did.
Experiment: H9c2 cardiomyocyte survival under peroxide injury – uHTS, H9c2 cells, ATPLite luminescence, primary screen (AID 588492);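 note: 0% = DMSO wells with peroxide and 100% = DMSO wells without peroxide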
Conditions: H9c2 cardiomyocytes, 2 h, at 20 µM, stronger effect = higher value
In the case of COc1ccc(C(O)c2nc(-c3ccc4c(c3)OCO4)cs2)cc1 (stereo not drawn), the protection from H2O2 cell death is reported as -5.3% (inactive).
With COc1cccc(-c2ccc(SCC(=O)N3CCN(c4ccccc4)CC3)nn2)c1 the protection from H2O2 cell death was 53.9% (active).
With CCSc1nnc(SCC(=O)NNC(=O)c2ccccc2F)s1 the protection from H2O2 cell death was -2.9% (inactive).
In the case of CC(C)=CCc1ccc(O)c(=O)cc1C(C)C, the protection from H2O2 cell death is reported as 54.2% (active).
In the case of Cc1cccc(NC(=O)N2CCCCCC2)c1C, the protection from H2O2 cell death is reported as -0.5% (inactive).
In the case of CN(C)C(=O)c1cccc(-c2cnc3c(NC=O)cc(-c4ccc(F)cc4)cn23)c1, the protection from H2O2 cell death is reported as 12.9% (inactive).
With O=C(NN=Cc1ccc2c(c1)CCC2)c1ccccc1O the protection from H2O2 cell death was -17.8% (inactive).
With O=C(CN1C(=O)c2cccnc2Oc2ccc(Cl)cc21)Nc1ccc(F)cc1 the protection from H2O2 cell death was 21.7% (inactive).
For CC(=O)c1cccc(-c2cnc3c(NC=O)cc(-c4cccc(C(=O)N(C)C)c4)cn23)c1, the protection from H2O2 cell death was 73.1% (active).
For Cc1ccc(C(=O)C(C)OC(=O)Cc2n[nH]c(=O)c3ccccc23)cc1C (stereo not drawn), the protection from H2O2 cell death was 12.9% (inactive).
In the case of Cc1c(C(=O)Nc2ccccc2Cl)oc2ccc(S(=O)(=O)N3CCC4(CC3)OCCO4)cc12, the protection from H2O2 cell death is reported as 0.9% (inactive).
For Oc1ccc(Br)cc1C=Nc1ccc2[nH]ncc2c1, the protection from H2O2 cell death was 63.8% (active).
With O=C(N/N=C/c1cc([N+](=O)[O-])ccc1O)/C(=C\c1cccs1)NC(=O)c1ccccc1 the protection from H2O2 cell death was 54.9% (active).
With Cn1nnnc1-c1cc(Cl)cc(Cl)c1 the protection from H2O2 cell death was -2.9% (inactive).
With CC(C)(C)c1ccc(NC(=O)COC(=O)CCc2nc3ccccc3c(=O)[nH]2)cc1 the protection from H2O2 cell death was 36.5% (inactive).
With COc1ccc(NC(=O)c2oc3ccc(S(=O)(=O)N4CCOCC4)cc3c2C)cc1 the protection from H2O2 cell death was 52.7% (active).
For COc1ccc(N2CCN(Cc3ccc(Br)s3)CC2)cc1, the protection from H2O2 cell death was -6.8% (inactive).
For CC(=O)Nc1ccc(-c2cn3cccnc3n2)cc1, the protection from H2O2 cell death was -2% (inactive).
In the case of CCOC(=O)Cc1csc(SCC(=O)Nc2ccc(C)cc2F)n1, the protection from H2O2 cell death is reported as -15.1% (inactive).
For O=C(c1ccncc1)N1CCN(S(=O)(=O)c2cc(C(F)(F)F)cc(C(F)(F)F)c2)CC1, the protection from H2O2 cell death was -1.3% (inactive).
With COCCNC(=O)/C(C#N)=C/c1cccc(OCc2ccccc2)c1 the protection from H2O2 cell death was 32.1% (inactive).
In the case of COc1ccc(CCNC(=O)CCn2c(=O)c3ccccc3n(CC(=O)NCC3CCCO3)c2=O)cc1OC (stereo not drawn), the protection from H2O2 cell death is reported as 7.8% (inactive).
With Cc1nnc(C)c2c(C)n(N)c(C)c12 the protection from H2O2 cell death was 15.4% (inactive).
For CCN(CC(=O)Nc1ccc2c(c1)OCO2)S(=O)(=O)c1ccccc1, the protection from H2O2 cell death was -7.6% (inactive).
In the case of CCN(CC)CCn1c(/N=C/c2cc(Br)ccc2O)nc2ccccc21, the protection from H2O2 cell death is reported as 32.2% (inactive).
In the case of Cc1cc(C)nc(Nc2n[nH]c(-c3ccccc3N)n2)n1, the protection from H2O2 cell death is reported as -9.5% (inactive).
With O=C(Nc1nnc(-c2ccccc2)o1)c1cccc(S(=O)(=O)N2CCOCC2)c1 the protection from H2O2 cell death was 10.2% (inactive).
For CC1CCN(S(=O)(=O)c2nnc(NC(=O)COc3ccccc3F)s2)CC1, the protection from H2O2 cell death was -6.3% (inactive).
For CCOc1cccc(-c2nnc(SCC(=O)NC3CC3)n2C)c1, the protection from H2O2 cell death was -1.8% (inactive).
With N#C/C(=C\c1ccc(-c2cccc([N+](=O)[O-])c2)o1)C(=O)NCCN1CCOCC1 the protection from H2O2 cell death was 55% (active).
For Cc1ccc([N+](=O)[O-])c(OCCCNCC(C)O)c1 (stereo not drawn), the protection from H2O2 cell death was 0.6% (inactive).
For COc1cccc2sc(NNC(=O)c3nc4ccccc4s3)nc12, the protection from H2O2 cell death was 53.7% (active).
For COC(=O)c1ccc(S(=O)(=O)NCc2ccccc2)n1C, the protection from H2O2 cell death was -1.9% (inactive).
With O=C1CCC/C=C/C[C@@H](CC(=O)N(CCO)Cc2ccccc2)C(=O)NC[C@H](c2ccccc2)O1 the protection from H2O2 cell death was 0.5% (inactive).
With CCN(CC)C(=O)Cn1cc(S(=O)(=O)CC(=O)NCc2ccc3c(c2)OCO3)c2ccccc21 the protection from H2O2 cell death was 2.8% (inactive).
With CC1(C(=O)NS(=O)(=O)Cc2cccc(Cl)c2)CCN1C(=O)Cc1ccccc1 (stereo not drawn) the protection from H2O2 cell death was -2.8% (inactive).
For COc1cccc(/C=C/C(=O)OCC(=O)N2CCN(c3ccccc3)CC2)c1, the protection from H2O2 cell death was 2% (inactive).
With CCCn1c(N)c(C(=O)CSc2nnc(-c3cccnc3)n2-c2ccc(C)cc2C)c(=O)[nH]c1=O the protection from H2O2 cell death was 22.9% (inactive).
For Nc1scc(-c2ccncc2)c1Cl, the protection from H2O2 cell death was -2.7% (inactive).
With Cc1cc(=O)oc2c(C)c(OCC(=O)NCCc3ccc(S(N)(=O)=O)cc3)ccc12 the protection from H2O2 cell death was -0.5% (inactive).
With COc1ccc2[nH]c(=O)c(CNc3ccc(C)c(C)c3)cc2c1 the protection from H2O2 cell death was 57.7% (active).
For COc1cc(OC)c(C(=O)OC(C)C(=O)Nc2cc(C(F)(F)F)ccc2Cl)cc1OC (stereo not drawn), the protection from H2O2 cell death was -5% (inactive).
In the case of CCOn1c(=O)c(=O)n(O)c2ccccc21, the protection from H2O2 cell death is reported as 3.3% (inactive).
For COCCNc1nc(-c2ccccc2)nc2c1oc1ccccc12, the protection from H2O2 cell death was 1.8% (inactive).
With COc1ccc2oc(C(=O)N(CC(C)C)C3CCS(=O)(=O)C3)c(C)c2c1 (stereo not drawn) the protection from H2O2 cell death was 2.8% (inactive).
For O=C(COC(=O)c1cccc(Cl)c1)NC1CCCCCCC1, the protection from H2O2 cell death was -3.2% (inactive).
In the case of COc1cccc(N2CC(C(=O)NCc3n[nH]c(=O)c4ccccc34)CC2=O)c1 (stereo not drawn), the protection from H2O2 cell death is reported as 50.2% (active).
For Cc1cccn2c(=O)nc(SCC(=O)NCc3ccccc3Cl)nc12, the protection from H2O2 cell death was -5.6% (inactive).
With Cc1ccc(NC(=O)c2sc3nc(N)c(C#N)cc3c2N)cc1 the protection from H2O2 cell death was -0.8% (inactive).
In the case of Cc1cc(C(F)F)nn1CC(=O)NC1CCCCCC1, the protection from H2O2 cell death is reported as -3.7% (inactive).
With CCOc1cc(N2CCOCC2)c(OCC)cc1NC(=O)COc1cccc2cccnc12 the protection from H2O2 cell death was 50.1% (active).
In the case of O=C(O)Cn1c(Cc2ccccc2)nc2ccccc21, the protection from H2O2 cell death is reported as 11.1% (inactive).
With COC(=O)c1c(C(=O)OC)c2n(c1C)CCS2 the protection from H2O2 cell death was -0.3% (inactive).

Source: PubChem BioAssay AID588492 (Sanford-Burnham Center for Chemical Genomics, 2011)
